Most compounds without a hit are left out; they make up all but 22% or so of the library.
E-sel TNF inh: TNF alpha driven E-selectin expression inhibition. actives 0.71% (n = 120,000). AID 1246. HUVEC TNFa-induced E-selectin immunofluorescence, high content. inhibition, % at 2 µM;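 active means inhibition above the batch mean plus 3 SD, and confirmed as a hit on visual image review, cut at about 43% in these data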;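 further: 0% = TNF-stimulated DMSO wells and 100% = unstimulated control wells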
CYP2C19 inhib: inhibitors of human CYP2C19 | P33261 | CYP2C19 Supersomes, luciferin-H EGE luminescence, 30 min | inhibition, % at 5 µM | actives 21% (n = 96,000) | AID 778;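 active means CYP2C19 inhibition above a set limit at 5 µM in the primary screen, cut at about 50% in these data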;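 further: plate controls were negative control wells for no effect and 2.5 mM tranylcypromine positive control for full effect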
CYP2C19 activ: cytochrome P450 2C19 (human) activation; P33261; recombinant CYP2C19, luciferin-H EGE luminescence; stronger effect = higher value; 0 = fully inhibited enzyme, 1 = untreated enzyme; activation factor at 5 µM; 96,000 tested, under 10 active;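 active means activation factor of at least 2 at 5 µM in the primary screen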;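 further: 0 = wells with 2.5 mM tranylcypromine and 1 = vehicle-only wells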
CYP2C9 inhib: human CYP2C9 inhibition; CYP2C9 Supersomes, luciferin-H conversion, luminescence; inhibition, % at 5 µM; actives 20% (n = 96,000);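 active means blocking of liver enzyme CYP2C9 beyond about 50% at 5 µM, limit read from the data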
Target sequence (P11712 whole entry, looked up): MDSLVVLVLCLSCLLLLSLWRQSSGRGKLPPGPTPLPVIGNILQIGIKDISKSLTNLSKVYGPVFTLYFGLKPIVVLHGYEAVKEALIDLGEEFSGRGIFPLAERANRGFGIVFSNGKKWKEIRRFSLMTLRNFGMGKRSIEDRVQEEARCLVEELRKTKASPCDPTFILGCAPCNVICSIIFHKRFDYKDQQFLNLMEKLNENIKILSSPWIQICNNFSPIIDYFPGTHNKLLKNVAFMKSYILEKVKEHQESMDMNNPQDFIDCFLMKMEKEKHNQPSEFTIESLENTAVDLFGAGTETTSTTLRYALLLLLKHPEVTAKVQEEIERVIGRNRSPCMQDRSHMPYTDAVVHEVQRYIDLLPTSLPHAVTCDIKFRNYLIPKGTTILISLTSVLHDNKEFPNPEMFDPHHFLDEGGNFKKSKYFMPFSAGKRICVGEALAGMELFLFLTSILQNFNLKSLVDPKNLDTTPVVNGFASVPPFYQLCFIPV
CYP2C9 activ: increases human cytochrome P450 2C9 activity. P11712. AID 1024. activation factor at 5 µM. recombinant CYP2C9, luciferin-H conversion, luminescence; stronger effect = higher value; factor 1 = untreated enzyme, 0 = blocked. actives 1.4% (n = 96,000);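 active means activation factor of 2 or more for CYP2C9 at a 5 µM dose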;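 further: 0 = sulfaphenazole-blocked wells and 1 = vehicle-only wells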
F-actin modifier: cytoskeleton assembly modification | HUVEC TNFa F-actin phalloidin imaging, high content | inhibition, % at 2 µM | actives 0.18% (n = 91,000) | AID 836;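 active means inhibition above the batch mean plus 3 SD and confirmed as a hit by visual image inspection, cut at about 30% in these data, passing the limit was not always enough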
* hit, by the source's call.

For CCCCS(=O)Cc1ccccc1 (configuration not stated) the results were E-sel TNF inh 16, CYP2C19 inhib -9, CYP2C19 activ 1.1, CYP2C9 inhib -42, CYP2C9 activ 1.4 and F-actin modifier -7.
COc1ccccc1N(CC(O)CN1C(=O)NC(C)(C)C1=O)S(=O)(=O)c1ccc(C)cc1 (configuration not stated) was read as E-sel TNF inh 5, CYP2C19 inhib 94*, CYP2C19 activ 0.1, CYP2C9 inhib 60*, CYP2C9 activ 0.4 and F-actin modifier 8.
For CCCc1cc(N2CCN(C(=O)c3ccco3)CC2)n2c(nc3ccccc32)c1C#N the results were E-sel TNF inh 11, CYP2C19 inhib 18, CYP2C19 activ 0.8, CYP2C9 inhib 76*, CYP2C9 activ 0.2 and F-actin modifier 3.
CCOCCCn1c(SCC(=O)NCc2ccco2)nc2c(sc3ccccc32)c1=O was read as E-sel TNF inh -14, CYP2C19 inhib 26, CYP2C19 activ 0.7, CYP2C9 inhib 66*, CYP2C9 activ 0.3 and F-actin modifier 11.
Screening N/C(Cc1ccc(Cl)cc1Cl)=N\OC(=O)c1cccs1 returned CYP2C19 inhib 54*, CYP2C19 activ 0.5, CYP2C9 inhib 44, CYP2C9 activ 0.6 and F-actin modifier -18.
`CC1CCN(Cc2c(C#N)c3ccccc3n2C)CC1` gave E-sel TNF inh 16, CYP2C19 inhib 81*, CYP2C19 activ 0.2, CYP2C9 inhib 12 and CYP2C9 activ 0.9.
For CC(C)(C)c1ccc(NC(=S)NCc2cccs2)cc1 the results were E-sel TNF inh 2, CYP2C19 inhib 36, CYP2C19 activ 0.6, CYP2C9 inhib -29, CYP2C9 activ 1.3 and F-actin modifier 15.
Screening O=C1CC(c2ccccc2)CC(O)=C1C=NCc1ccc(Cl)cc1 (configuration not stated) returned E-sel TNF inh -14, CYP2C19 inhib 29, CYP2C19 activ 0.7, CYP2C9 inhib 14, CYP2C9 activ 0.9 and F-actin modifier 13.
Screening Cc1ccc2c(c1)N(Cc1ccncc1)C(=O)C(C)O2 (configuration not stated) returned CYP2C19 inhib 81*, CYP2C19 activ 0.2, CYP2C9 inhib 89*, CYP2C9 activ 0.1 and F-actin modifier 12.
Screening CC(C)NS(=O)(=O)c1ccc(OCC(=O)Nc2cccc3ccccc23)cc1 returned E-sel TNF inh -11, CYP2C19 inhib 88*, CYP2C19 activ 0.1, CYP2C9 inhib 82*, CYP2C9 activ 0.2 and F-actin modifier -10.
Screening CCOC(=O)N1CCC(n2c(SCC(=O)Nc3nccs3)nc3ccsc3c2=O)CC1 returned CYP2C19 inhib 26, CYP2C19 activ 0.7, CYP2C9 inhib 61*, CYP2C9 activ 0.4 and F-actin modifier 13.
Screening COc1ccccc1CNC(=O)c1cn(C)c2ccc(S(=O)(=O)N3CCCC3)cc2c1=O returned E-sel TNF inh -16.
For COc1ccc(-c2noc(CN(C)S(=O)(=O)c3ccc(Cl)cc3)n2)cc1OC the results were E-sel TNF inh 21, CYP2C19 inhib 42, CYP2C19 activ 0.6, CYP2C9 inhib 13, CYP2C9 activ 0.9 and F-actin modifier -2.
For Cc1cccc(NC(=O)CCNS(=O)(=O)c2cccc3nonc23)c1C the results were E-sel TNF inh 18.
Cc1ccc(C(C(=O)NC2CCCCC2)N(C(=O)Cc2c[nH]c3ccccc23)c2ccccc2)o1 (configuration not stated) was read as E-sel TNF inh -6, CYP2C19 inhib 45, CYP2C19 activ 0.6, CYP2C9 inhib 66*, CYP2C9 activ 0.3 and F-actin modifier -30.
Cc1cc(C)cc(C(=O)OCC(=O)NCC(F)(F)F)c1 was read as E-sel TNF inh 12.
CN(CCNC(=O)C1CC(=O)N(C2CCCC2)C1)Cc1ccccc1 (configuration not stated) was read as E-sel TNF inh 5 and F-actin modifier -3.
For O=C(NCc1ccco1)c1ccccc1NS(=O)(=O)c1ccc2c(c1)OCCO2 the results were E-sel TNF inh -2, CYP2C19 inhib 56*, CYP2C19 activ 0.4, CYP2C9 inhib -61, CYP2C9 activ 1.6 and F-actin modifier 3.
CCOC(=O)c1nnn(CC(=O)Nc2ccccc2OC)c1C(=O)OCC was read as E-sel TNF inh 5, CYP2C19 inhib 55*, CYP2C19 activ 0.5, CYP2C9 inhib 44, CYP2C9 activ 0.6 and F-actin modifier -5.
`COc1cccc(CNc2ccc(F)c(Cl)c2)c1` gave E-sel TNF inh 100*, CYP2C19 inhib 14, CYP2C19 activ 0.9, CYP2C9 inhib 29, CYP2C9 activ 0.7 and F-actin modifier -2.
Screening CC1CCCC(NS(=O)(=O)c2ccc3c(c2)OCCO3)C1C (configuration not stated) returned E-sel TNF inh 3, CYP2C19 inhib 97*, CYP2C19 activ 0, CYP2C9 inhib 61*, CYP2C9 activ 0.4 and F-actin modifier 19.
Screening O=C(CSc1nc2ccccc2s1)N1c2ccccc2Sc2ccc(Cl)cc21 returned E-sel TNF inh -36, CYP2C19 inhib -4, CYP2C19 activ 1, CYP2C9 inhib 37, CYP2C9 activ 0.6 and F-actin modifier 26.
Screening Cc1ccc(/C=c2/sc3nnc(-c4ccccc4Cl)n3c2=O)o1 returned E-sel TNF inh -35, CYP2C19 inhib 65*, CYP2C19 activ 0.4, CYP2C9 inhib 68*, CYP2C9 activ 0.3 and F-actin modifier -2.
For COC(=O)C1C(c2ccccc2)C(C(=O)N2CCOCC2)C1c1ccccc1 (configuration not stated) the results were E-sel TNF inh 5, CYP2C19 inhib 84*, CYP2C19 activ 0.2, CYP2C9 inhib 22, CYP2C9 activ 0.8 and F-actin modifier -4.
`CCOC(=O)CSc1nnc(CNc2ccccc2Cl)n1-c1ccccc1` gave E-sel TNF inh 21, CYP2C19 inhib 48, CYP2C19 activ 0.5, CYP2C9 inhib 20, CYP2C9 activ 0.8 and F-actin modifier -9.
For CCOC(=O)CSc1nc2ccccc2n1CC(=O)NC(C)(C)C the results were E-sel TNF inh 7, CYP2C19 inhib 16, CYP2C19 activ 0.8, CYP2C9 inhib 20, CYP2C9 activ 0.8 and F-actin modifier 3.
Cc1cccc(NC(=O)COc2ccccc2)c1 was read as E-sel TNF inh 1, CYP2C19 inhib 83*, CYP2C19 activ 0.2, CYP2C9 inhib 21, CYP2C9 activ 0.8 and F-actin modifier -1.
CCN(CC)S(=O)(=O)c1ccc(NC2c3ccccc3C(=O)N2Cc2ccc3c(c2)OCO3)cc1 (configuration not stated) was read as CYP2C19 inhib 13, CYP2C19 activ 0.9, CYP2C9 inhib 9 and CYP2C9 activ 0.9.
